Values joined by “and” are separate entries in the source; they are usually repeats but may differ in a detail not shown here. Equal entries are not always repeated. Active and inactive are the calls of the source.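 The calls were made as follows, unless noted: active = compound raises GLP1 secretion from the human gut endocrine cells, with no numeric limit stated; inactive = the rest.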
Tests used:
[1] = Wnt pathway potentiators raising nuclear beta-catenin – imaging, WNT3A-conditioned medium, mouse C2C12, NPC library, primary screen (AID 1117326; in the data active = nuclear beta-catenin stimulation mostly above about 4.2%, no sharp cut-off; inactive = mostly below about 10%; also: reference of the scale not given here); details: stronger effect = higher value
[2] = stimulators of insulin release from INS-1E, primary screen, cell-based, 5 mM glucose, NPC library (AID 1117329;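 active = compound raises insulin release from rat beta cells at 5 mM glucose, no numeric limit stated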; also: reference of the scale not given here); details: rat INS-1E insulin secretion, at 10 µM, stronger effect = higher value
[3] = GLP1 release stimulators, primary, NCI-H716, NPC library (AID 1117341); details: NCI-H716 cells, at 10 µM, stronger effect = higher value; also: reference of the scale not given here
[4] = growth inhibition of GSK3B-pretreated HCT116 cells – cell-based, CellTiter-Glo, 0.2 to 20 µM (AID 1117336;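 active = compounds lowering colon cancer cell viability after pretreatment blocking the GSK3B kinase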); details: HCT116 viability after GSK3B inhibitor, at 20 µM, stronger effect = higher value
[5] = inhibition of endothelial tube formation, primary screen, imaging, VEGF stimulated, CD31 staining, tube area, NPC library (AID 1117340;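 active = compound that reduces growth-factor-driven endothelial tube area in a mixed cell culture, no cutoff stated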); details: VEGF-stimulated ADSC/ECFC co-culture, at 10 µM, stronger effect = higher value
[6] = HCT116 colon cancer cell growth inhibition, primary screen, CellTiter-Glo luminescence, NPC library (AID 1117342;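 active = compounds that lower survival of HCT116 colon cancer cells in the luminescence readout, no numeric limit stated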); details: at 20 µM (top of the series)
[7] = reduced SW480 viability measured with CellTiter-Glo, NPC library, primary (AID 1117343;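 active = compounds that lower viability of the colon cancer cells in the luminescence readout, with no numeric limit stated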); details: CellTiter-Glo luminescence; at 20 µM (top of the series)
[8] = NPC library primary testing for decreased DLD-1 cell viability via CellTiter-Glo (AID 1117346;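 active = compounds that lower survival of DLD-1 colon cancer cells in the luminescence readout, no cutoff given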); details: DLD-1 viability, CellTiter-Glo luminescence; at 20 µM (top of the series)
[9] = viability loss with induced miR-34 in A549 – imaging, A549 dox-inducible miR-34, nuclei and caspase counts, primary screen (AID 1347080;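 active = compounds whose cell count with miR-34 switched on is under 0.7 times the count with it off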); details: A549 miR-34 inducible, Hoechst nuclei count, 48 h
[10] = MELAS cybrid and Rieske KO viability enhancers – cell-based, MELAS cybrids, Rieske KO mouse fibroblasts, CellTiter-Glo, primary screen (AID 1508586;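 active = mean z-score across replicates of 1.96 or higher in either the MELAS or the Rieske mutant cell line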;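 also: z relative to plate mean and SD of compound and empty wells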); details: low glucose
[11] = molecular target: NAD(+) hydrolase SARM1 (Homo sapiens) (UniProt Q6SZW1); assay: blocking NAD cleavage by SARM1 SAM-TIR – cell lysate, NAD-Glo luminescence (AID 1508614;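 active = compound whose remaining NAD level is above about 45 nM, limit read from the data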;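 also: higher remaining NAD means stronger inhibition of SARM1 NADase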); details: SAM-TIR HEK293T lysate NADase, at 1 µM, stronger effect = higher value
[12] = P. berghei load reduction in hepatocytes – cell-based, HepG2, luciferase luminescence, HepG2 viability, primary screen (AID 624349; in the data active = parasite load remaining mostly below about 12%, no sharp cut-off; inactive = mostly above about 10%;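 also: 100% = mean of DMSO negative control wells on the same plate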); details: P. berghei liver stage in HepG2, luciferase luminescence, concentration not given here; parasite load remaining: stronger effect = lower value; viability: measured here: HepG2 viability without parasites
[13] = galactose survival enhancers in mitochondrial complex I cybrids – cell-based, galactose medium, ATP luminescence, primary screen (AID 1645843;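 active = z-score of at least 1.8 in each of two replicates, scored against plate mean and spread of sample wells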;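 also: positive z means more ATP and so rescue of galactose-driven cybrid death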); details: complex I mutant cybrid cells, 72 h, stronger effect = higher value
[14] = compounds altering viability of human ES cells (AID 493140; call rule not given here;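 also: cells exposed to compounds for four days before counting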); details: human embryonic stem cell survival screen; stronger effect = higher value
[15] = stronger effect = lower value, cell number ratio, induced over uninduced
[16] = measured here: relative caspase fold change +Dox/-Dox
[17] = measured here: total cells with miR-34 induction, stronger effect = lower value
[18] = measured here: total cells without miR-34 induction
[19] = MELAS cybrid survival, CellTiter-Glo 48 h, stronger effect = higher value
[20] = Rieske KO mouse fibroblast survival, CellTiter-Glo 72 h

Sequence of NAD(+) hydrolase SARM1 (Homo sapiens) (Q6SZW1 whole entry, looked up): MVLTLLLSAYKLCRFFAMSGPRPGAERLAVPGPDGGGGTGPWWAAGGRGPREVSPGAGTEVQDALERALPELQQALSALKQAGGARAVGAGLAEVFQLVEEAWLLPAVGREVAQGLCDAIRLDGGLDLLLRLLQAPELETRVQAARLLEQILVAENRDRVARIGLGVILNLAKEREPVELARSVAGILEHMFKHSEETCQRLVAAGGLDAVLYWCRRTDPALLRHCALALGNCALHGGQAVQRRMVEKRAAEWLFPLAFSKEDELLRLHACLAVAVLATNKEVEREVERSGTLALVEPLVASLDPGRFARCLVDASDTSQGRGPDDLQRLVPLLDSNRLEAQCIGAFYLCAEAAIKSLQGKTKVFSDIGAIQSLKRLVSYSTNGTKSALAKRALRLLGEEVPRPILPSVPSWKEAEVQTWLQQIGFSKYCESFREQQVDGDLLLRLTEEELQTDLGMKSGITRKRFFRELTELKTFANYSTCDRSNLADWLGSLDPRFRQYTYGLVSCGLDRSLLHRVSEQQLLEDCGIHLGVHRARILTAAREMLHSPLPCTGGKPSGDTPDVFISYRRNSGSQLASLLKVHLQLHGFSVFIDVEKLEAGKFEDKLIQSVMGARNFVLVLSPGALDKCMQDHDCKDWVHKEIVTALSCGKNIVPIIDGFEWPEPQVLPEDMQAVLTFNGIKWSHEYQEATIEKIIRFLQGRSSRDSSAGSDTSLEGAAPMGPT

CCOP(=S)(OCC)SCSc1ccc(Cl)cc1
nuclear beta-catenin stimulation ([1]; at 10 µM): 1.3% (inactive)
nuclear beta-catenin stimulation ([1]; stimulation, at 2 µM): -1.3%
insulin secretion stimulation [2]: -1.15% (inactive)
GLP1 secretion stimulation [3]: -0.9% (inactive)

CCCCCCC(=O)CCCCCC/C=C/C[C@@H](O)[C@H](O)[C@@](N)(CO)C(=O)O
nuclear beta-catenin stimulation ([1]; at 10 µM): -0.4% (inactive)
nuclear beta-catenin stimulation ([1]; stimulation, at 2 µM): 1.7%
insulin secretion stimulation [2]: 1.7% (inactive)
viability decrease [4]: -39.7% (inactive)
tube area decrease [5]: -16.8% (inactive)
GLP1 secretion stimulation [3]: -2.8% (inactive)
inhibition of viability [6]: -29.4% (inactive)
viability decrease (inhibition) [7]: 31.4% (inactive)
viability decrease (inhibition) [8]: 9.9% (inactive)
fold change [9, 15]: 0.991 (inactive)
fold change [9, 16]: 0.843
cell count [9, 17]: 5220
cell count [9, 18]: 5270

CN(C)CCc1ccc(O)cc1
nuclear beta-catenin stimulation ([1]; at 10 µM): -0.3% (inactive)
nuclear beta-catenin stimulation ([1]; stimulation, at 2 µM): 1.5%
insulin secretion stimulation [2]: -0.4% (inactive)
viability decrease [4]: 1.5% (inactive)
tube area decrease [5]: 4.1% (inactive)
GLP1 secretion stimulation [3]: 1.1% (inactive)
inhibition of viability [6]: 4.7% (inactive)
viability decrease (inhibition) [7]: 1.9% (inactive)
viability decrease (inhibition) [8]: -0.4% (inactive)
fold change [9, 15]: 0.908 (inactive)
fold change [9, 16]: 0.849
cell count [9, 17]: 9070
cell count [9, 18]: 9990
z-score [10, 19]: -0.277 (inactive)
z-score [10, 20]: 0.765

COC(C)(C)CCCC(C)C/C=C/C(C)=C/C(=O)OC(C)C (configuration not stated)
nuclear beta-catenin stimulation ([1]; at 10 µM): 2% (inactive)
nuclear beta-catenin stimulation ([1]; stimulation, at 2 µM): 1%
insulin secretion stimulation [2]: 1.35% (inactive)
viability decrease [4]: 30.9% (inactive)
tube area decrease [5]: 2.7% (inactive)
GLP1 secretion stimulation [3]: 3.9% (inactive)
inhibition of viability [6]: 42% (inactive)
viability decrease (inhibition) [7]: 9.6% (inactive)
viability decrease (inhibition) [8]: 17.2% (inactive)
remaining NAD [11]: 10 nM (inactive)

COP(=S)(OC)Oc1cc(Cl)c(Cl)cc1Cl
parasite load remaining [12]: 48.6% (inactive)
viability [12]: 108%
nuclear beta-catenin stimulation ([1]; at 10 µM): 2.5% (inactive)
nuclear beta-catenin stimulation ([1]; stimulation, at 2 µM): -0.1%
insulin secretion stimulation [2]: 2.1% (inactive)
viability decrease [4]: -23.4% (inactive)
tube area decrease [5]: -3.6% (inactive)
GLP1 secretion stimulation [3]: 3.7% (inactive)
inhibition of viability [6]: 9.4% (inactive)
viability decrease (inhibition) [7]: 32% (inactive)
viability decrease (inhibition) [8]: 15.4% (inactive)
fold change [9, 15]: 0.898 (inactive)
fold change [9, 16]: 3.75
cell count [9, 17]: 12000
cell count [9, 18]: 13300

Cc1cccc(Cc2cnc[nH]2)c1C
nuclear beta-catenin stimulation ([1]; at 10 µM): 7.4% (inactive)
nuclear beta-catenin stimulation ([1]; stimulation, at 2 µM): 8.1%
insulin secretion stimulation [2]: 0.4% (inactive)
viability decrease [4]: -41.9% (inactive)
tube area decrease [5]: 15.5% (inactive)
GLP1 secretion stimulation [3]: 4.1% (inactive)
inhibition of viability [6]: 4.37% (inactive)
viability decrease (inhibition) [7]: -5.1% (inactive)
viability decrease (inhibition) [8]: -9.9% (inactive)
fold change ([9]; stronger effect = lower value): 0.969 (inactive)
fold change [9, 16]: 0.529
cell count [9, 17]: 7080
cell count [9, 18]: 7310
z-score [10, 19]: 0.317 (inactive)
z-score [10, 20]: -0.228

COCC(C)N(C(=O)CCl)c1c(C)csc1C (configuration not stated)
nuclear beta-catenin stimulation ([1]; at 10 µM): 0.5% (inactive)
nuclear beta-catenin stimulation ([1]; stimulation, at 2 µM): 2.6%
insulin secretion stimulation [2]: 0.7% (inactive)
GLP1 secretion stimulation [3]: -0.9% (inactive)

C#C[C@]1(O)CC[C@H]2[C@@H]3CCC4=CC(=O)CCC4=C3C=C[C@@]21CC
parasite load remaining [12]: 55.7% (inactive)
viability [12]: 102%
nuclear beta-catenin stimulation ([1]; at 10 µM): -0.6% (inactive)
nuclear beta-catenin stimulation ([1]; stimulation, at 2 µM): 0.3%
insulin secretion stimulation [2]: 0.7% (inactive)
viability decrease [4]: 14.5% (inactive)
tube area decrease [5]: 41.9% (active)
GLP1 secretion stimulation [3]: 2.8% (inactive)
inhibition of viability [6]: 26.1% (inactive)
viability decrease (inhibition) [7]: 16% (inactive)
viability decrease (inhibition) [8]: -9.5% (inactive)
fold change ([9]; stronger effect = lower value): 0.886 (inactive)
fold change [9, 16]: 1.01
cell count [9, 17]: 9780
cell count [9, 18]: 11000
z-score [10, 19]: 0.0912 (inactive) and 0.694 (inactive)
z-score [10, 20]: 0.385 and 1.43
z-score [13]: 0.24 (inactive)

NCCC[C@H](N)C(=O)O
nuclear beta-catenin stimulation ([1]; at 10 µM): 1.2% (inactive)
nuclear beta-catenin stimulation ([1]; stimulation, at 2 µM): 1.6%
insulin secretion stimulation [2]: -2.2% (inactive)
viability decrease [4]: -5.15% (inactive)
tube area decrease [5]: -2.1% (inactive)
GLP1 secretion stimulation [3]: 1.4% (inactive)
inhibition of viability [6]: -35.4% (inactive)
viability decrease (inhibition) [7]: 98.1% (active)
viability decrease (inhibition) [8]: 0.35% (inactive)
remaining NAD [11]: 10 nM (inactive)

CCC(C(N)=O)N1CCCC1=O (configuration not stated)
nuclear beta-catenin stimulation ([1]; at 10 µM): -0.1% (inactive)
nuclear beta-catenin stimulation ([1]; stimulation, at 2 µM): -0.2%
insulin secretion stimulation [2]: 1.4% (inactive)
viability decrease [4]: -0.8% (inactive)
tube area decrease [5]: -18.3% (inactive)
GLP1 secretion stimulation [3]: 0.6% (inactive)
inhibition of viability [6]: -4.9% (inactive)
viability decrease (inhibition) [7]: -0.6% (inactive)
viability decrease (inhibition) [8]: -1.1% (inactive)
fold change ([9]; stronger effect = lower value): 0.925 (inactive) and 0.884 (inactive)
fold change [9, 16]: 1.53 and 10.7
cell count [9, 17]: 9780 and 8770
cell count [9, 18]: 10600 and 9920
z-score [10, 19]: 2 (active)
z-score [10, 20]: 0.478
z-score [13]: 0.645 (inactive)

COC(=O)c1ccccc1C(=O)OC
nuclear beta-catenin stimulation ([1]; at 10 µM): -1.6% (inactive)
nuclear beta-catenin stimulation ([1]; stimulation, at 2 µM): -0.6%
insulin secretion stimulation [2]: 0.5% (inactive)
GLP1 secretion stimulation [3]: -5.4% (inactive)

O=C(CCCN1CCC(n2c(=O)[nH]c3ccccc32)CC1)c1ccc(F)cc1
survival [14]: 11.5 (inactive)
parasite load remaining [12]: -5.69% (inactive) and 52.9% (inactive)
viability [12]: 105% and 74.8%
nuclear beta-catenin stimulation ([1]; at 10 µM): 4.7% (inactive)
nuclear beta-catenin stimulation ([1]; stimulation, at 2 µM): 3%
insulin secretion stimulation [2]: 0.7% (inactive)
viability decrease [4]: -40.8% (inactive)
tube area decrease [5]: 8% (inactive)
GLP1 secretion stimulation [3]: 2.9% (inactive)
inhibition of viability [6]: 19.9% (inactive)
viability decrease (inhibition) [7]: 29.4% (inactive)
viability decrease (inhibition) [8]: 2.6% (inactive)
fold change ([9]; stronger effect = lower value): 0.825 (inactive)
fold change [9, 16]: 1.64
cell count [9, 17]: 7580
cell count [9, 18]: 9190
z-score [10, 19]: 0.0917 (inactive)
z-score [10, 20]: -0.147

CC[N+]1(CCOC(=O)C(O)(c2ccccc2)c2ccccc2)CCCCC1
nuclear beta-catenin stimulation ([1]; at 10 µM): -0.3% (inactive)
nuclear beta-catenin stimulation ([1]; stimulation, at 2 µM): 0.7%
insulin secretion stimulation [2]: -0.8% (inactive)
tube area decrease [5]: 23.5% (inactive)
GLP1 secretion stimulation [3]: 0.5% (inactive)
